Test results from PubChem BioAssay AID1851 (National Center for Advancing Translational Sciences (NCATS), 2009).
Hit rate of the full screen: of about 16,000 compounds, about 4,000 (25%) were called active. Another 26% or so got no clear call; they are omitted. Not all results are given here. Values without a mark were called inactive. Calls come from the whole dose curve; as a rule, active = well fitted curve in the direction sought with a large enough effect; inconclusive = small, poorly fitted or top-dose-only effect, or effect the other way; inactive = no such curve, though single readings can be large or run the other way.

target: Cytochrome P450 2C9 (Homo sapiens) (UniProt P11712); assay: Cytochrome panel assay with activity outcomes; conditions: recombinant CYP, pro-luciferin dealkylation, luminescence, p450-cyp2c9; series mostly up to 57.1 µM; activity, negative = inhibition: at the top concentration
% is set by controls: 0 for no effect and ±100 for the full control effect.

Sequence of Cytochrome P450 2C9 (Homo sapiens) (P11712 whole entry, looked up): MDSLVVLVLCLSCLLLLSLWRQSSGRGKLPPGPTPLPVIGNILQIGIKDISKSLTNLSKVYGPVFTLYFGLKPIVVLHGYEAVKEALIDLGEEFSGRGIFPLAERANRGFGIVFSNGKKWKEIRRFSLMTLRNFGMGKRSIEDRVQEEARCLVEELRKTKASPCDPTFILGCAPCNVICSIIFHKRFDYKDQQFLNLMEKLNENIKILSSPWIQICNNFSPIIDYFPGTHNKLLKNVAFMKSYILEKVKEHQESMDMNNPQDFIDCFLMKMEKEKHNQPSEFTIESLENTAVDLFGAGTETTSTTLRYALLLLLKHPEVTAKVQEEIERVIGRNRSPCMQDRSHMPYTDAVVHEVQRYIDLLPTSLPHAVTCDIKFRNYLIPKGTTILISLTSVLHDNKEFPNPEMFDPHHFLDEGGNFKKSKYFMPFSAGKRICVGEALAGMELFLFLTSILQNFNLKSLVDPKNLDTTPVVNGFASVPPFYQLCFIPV

Structure (SMILES) | activity, negative = inhibition | AC50
Fc1ccc(Nc2nc(-c3ccoc3)nc3ccccc23)cc1 | 8.98% [at 2.29 µM] | 
CN[C@H]1[C@@H](O[C@@H]2[C@H](O[C@@H]3[C@@H](O)[C@@H](O)[C@@H](N=C(N)N)[C@@H](O)[C@@H]3N=C(N)N)O[C@H](C)[C@@]2(O)C=O)O[C@@H](CO)[C@@H](O)[C@H]1O | 3.44% [at 25.6 µM] | 
O=C(O)/C(=C\c1ccccc1)c1ccccc1 | -20.6% [at 11.4 µM] | 
Cc1ccccc1-c1ccc2ncnc(N3CCNCC3)c2c1 | 4.82% [at 2.29 µM] | 
Clc1ccc(-c2noc(CN3CCCCC3)n2)cc1 | -0.0394% [at 11.4 µM] | 
COc1ccccc1CNc1ccnc(-c2ccc3c(c2)OCO3)n1 | -27.5% [at 2.29 µM] | 
Oc1ccc(-c2[nH]ncc2-c2ccc(Cl)cc2)c(O)c1 |  | 0.794 µM (active)
C/C(=N\NC(=O)c1ccccc1C)c1ccc(NC(=O)c2cccs2)cc1 |  | 14.1 µM (active)
Cn1c(CN2CCOCC2)nnc1SCc1ccccc1 | 0.914% | 
COc1ccc2nc(SCC(=O)NN)cc(C)c2c1 |  | inactive
c1ccc(Nc2nc(-c3ccc4c(c3)OCO4)nc3ccccc23)cc1 | -5.32% [at 2.29 µM] | 
O=C(NC(=S)N(Cc1ccccc1)Cc1ccccc1)c1ccccc1F |  | 0.891 µM (active)
NC(=O)CCCC1=NS(=O)(=O)c2ccccc2N1 | -18.2% | 
C=C1C(=O)O[C@@H]2[C@H]3O[C@]3(C)CCC=C(C)CC[C@@H]12 |  | inactive
CN(C)CN1CSC(=S)N(CN(C)C)C1 |  | 3.16 µM (active)
Cc1cc2ccccn2c1C(=O)c1ccc(Cl)cc1 |  | 11.2 µM (active)
CC(=O)NC1=NN(c2ccccc2)C(=O)C1 | 9.39% | 
CC(C)OC(=O)c1cccc(C(=O)Oc2ccc(Br)cc2)n1 | -23.1% | 
CCN1CCCC1CNC(=O)CSCc1nc(-c2ccccc2C)oc1C (stereo not given) | -23.8% | 
Cc1nc2cnc(N3CCOCC3)nc2n(C)c1=O | -21.1% | 
O=C(CSc1ccc(C(F)(F)F)cc1[N+](=O)[O-])Nc1ccccc1 | 13.6% | 
CC1(C)CCC(NC(=O)[C@H](N)CCC(=O)O)CC1 | -12.5% | 

Structure (SMILES) | activity, negative = inhibition | AC50
O=C1CCCc2ccccc2N1Cc1cccc(Cl)c1 |  | 5.01 µM (active)
O=c1[nH]c2cc([N+](=O)[O-])c([N+](=O)[O-])cc2[nH]c1=O | 2.55% | 
Cn1cnc([N+](=O)[O-])c1Sc1nc(N)nc2c1ncn2Cc1ccccc1 | 4.6% [at 11.4 µM] | 
COc1ccc(C2C(C(=O)N3CCN(C)CC3)c3ccccc3C(=O)N2C2CCCCC2)cc1 (stereo not given) | -14% | 
CSc1nc(C)c2c(n1)N(c1ccc(C(F)(F)F)cc1)CC2 | -10.3% | 
CCNc1ncc2nc(C)c(=O)n(Cc3cccs3)c2n1 | -3.88% | 
O=C(NCCN1CCCC1)C1(S(=O)(=O)c2ccc(Cl)cc2)CC1 | -14.8% | 
COc1ncc2ncc(=O)n(Cc3cccs3)c2n1 | -14.3% | 
Cn1cccc1C(=O)N1CCC2(CCCN(c3ccc(-c4ccccc4)cc3)C2)CC1 |  | 15.8 µM (active)
O=C(O)c1c(-c2c3ccc(=O)cc-3oc3cc(O)ccc23)cc2ccccc2c1-c1ccccc1 | 13% [at 11.4 µM] | 
N#Cc1c(N2CCCCC2)nc(N)c2c(N)nc3c(c12)CC(c1ccccc1)O3 (stereo not given) |  | 4.47 µM (active)
CO/N=C\[C@@H](OC)[C@H](C)/C=C\CC(=O)OC | -2.61% [at 11.4 µM] | 
Cc1ccc(C(=O)CNc2nc3c(c(=O)[nH]c(=O)n3C)n2Cc2ccccc2)cc1 |  | 0.891 µM (active)
N#Cc1ccc(Oc2nc(C(N)=O)cc(-c3ccccc3)n2)cc1 |  | 6.31 µM (active)
Clc1cccc(Nc2nnc(-c3ccccc3)c3ccccc23)c1 |  | 3.98 µM (active)
Cc1cccc(CNc2ncnc3ccc(-c4ccc5c(c4)OCO5)cc23)c1 |  | 0.316 µM (active)
Nc1nc(Nc2ccccc2)nc2c1ncn2[C@@H]1O[C@@H](CO)[C@H](O)[C@H]1O |  | 0.794 µM (active)
Clc1ccccc1-c1ccc2ncnc(N3CCNCC3)c2c1 | -9.02% [at 2.29 µM] | 
O=P(O)(O)O[C@@H]1O[C@H](CO)[C@@H](O)[C@H](O)[C@@H]1O | 8.79% [at 11.4 µM] | 
O=C(Oc1ccccc1)N1CCC2(CC1)CCN(c1ncccn1)CC2 |  | 15.8 µM (active)
O=C(Cn1cc(C(=O)c2ccco2)c2ccccc21)NCc1ccco1 |  | 14.1 µM (active)
O=C(CCn1c(=S)[nH]c2ccccc2c1=O)NCCCN1CCOCC1 | -1.93% | 

Structure (SMILES) | activity, negative = inhibition | AC50
CC(NC(=O)CN1CCCC1)C12CC3CC(CC(C3)C1)C2 (stereo not given) | -12% | 
O=C(COc1ccc(Br)cc1)Nc1ccc([N+](=O)[O-])cn1 | -16.4% | 
Cc1cc2cc(C=O)c(Cl)nc2cc1C | -8.44% | 
COC(=O)C1(CC(C)C)C=C2C(=C(c3ccccc3)C(=O)C2C)CN1 (stereo not given) |  | 10 µM (active)
COc1ccc2[nH]cc(CCNc3cc(-c4ccc(C(=O)N(C)C)cc4)ncn3)c2c1 | 8.96% [at 2.29 µM] | 
N#Cc1c(NC(=O)CCN2C(=O)c3ccccc3C2=O)oc(-c2ccccc2)c1-c1ccccc1 |  | 0.398 µM (active)
COc1cccc(N(CC(=O)Nc2cccc(C(C)=O)c2)S(C)(=O)=O)c1 |  | 25.1 µM (active)
C#CCCCO/N=C1/C[C@@H](O)[C@@H](O)[C@@H]2[C@@H]3C(=O)N(C[C@@H]4CCCO4)C(=O)[C@H]3CC[C@@H]12 | 16.1% [at 11.4 µM] | 
COc1ccccc1CNC(=O)CSc1nc2nc(C)cc(C)n2n1 | 43.7% | 
CCN(CC)c1ccc(N2C(=O)/C(=C/c3cccnc3)SC2=S)cc1 | -19.1% | 
O=C(c1cccc(F)c1)N1CCC2(CCCN(Cc3cc(C(F)(F)F)cc(C(F)(F)F)c3)C2)CC1 | -18.9% | 
N[C@H](CCC(=O)N[C@H](CSN=O)C(=O)NCC(=O)O)C(=O)O |  | 5.01 µM (active)
CCn1c2ccccc2c2cc(NC(=O)C/C(C)=N/NC(=O)c3ccccc3N)ccc21 |  | 35.5 µM (active)
COCCn1c(=O)c(-c2cccs2)nc2cnc(Oc3ccccc3)nc21 |  | 3.98 µM (active)
CCc1c2c(nc3c(C(C)C)cccc13)-c1cccc(=O)n1C2 |  | 15.8 µM (active)
Cc1ccc(NC(=O)NNC(=O)Cn2nc(-c3ccccc3)c(-c3ccccc3)c(C#N)c2=O)cc1 |  | 3.16 µM (active)
O=c1[nH]c(SCc2cccc([N+](=O)[O-])c2)nc2nc[nH]c12 | 4.13% [at 11.4 µM] | 
Cc1noc(C)c1-c1nccc(N(C)Cc2ccco2)n1 | 10.6% [at 2.29 µM] | 
CCOC(=O)c1c(-c2ccc(C)o2)csc1NC(=S)NC(=O)N(C)C |  | 10 µM (active)
Cn1cc(-c2nc3cncnc3n(C3CC3)c2=O)c2ccccc21 | 9.43% | 
COc1ccccc1NC(=S)NCCc1ccccc1 | -25% | 
C#CCCCO/N=C1/C[C@@H](O)[C@@H](O)[C@@H]2[C@@H]3C(=O)N(CC)C(=O)[C@H]3CC[C@@H]12 | 0.179% [at 11.4 µM] | 

Structure (SMILES) | activity, negative = inhibition | AC50
C[C@H]1[C@@H](O)[C@@H](C)\C=C/C=C\C=C/C=C\C=C/C=C\C=C/[C@@H](O[C@H]2O[C@@H](C)[C@@H](O)[C@@H](N)[C@@H]2O)C[C@@H]2O[C@](O)(C[C@@H](O)C[C@@H](O)[C@@H](O)CC[C@@H](O)C[C@@H](O)CC(=O)O[C@H]1C)C[C@@H](O)[C@H]2C(=O)O (stereo in doubt) | -2.12% [at 25.6 µM] | 
O[C@H](COc1ccccc1)CN1CCCCC1 | 9.06% [at 11.4 µM] | 
CN(C)c1ccc(-c2cc(NCc3ccccc3)ncn2)cc1 | -5.31% [at 2.29 µM] | 
COCCn1c(=O)c(-c2ccc(Cl)cc2)nc2cnc(Oc3ccccc3)nc21 |  | 7.94 µM (active)
CN1CCCCC1=NCCCn1cnc2c1c(=O)n(C)c(=O)n2C | 6.66% | 
CCOC(=O)c1c(-c2ccc(OC)cc2)csc1NC(=O)CCN1C(=O)c2ccccc2C1=O |  | 1.41 µM (active)
C=C(C)[C@@H]1CC=C(C(=O)O)CC1 | 3.86% | 
CCCCC(=O)Nc1ccc(C(=O)NNC(=O)CCc2ccccc2)cc1 | 7.05% | 
COC(=O)[C@@]1(Cc2ccc(F)cc2)[C@H]2c3cc(C(=O)N(C)C)n(Cc4ccc(C)c(F)c4F)c3C[C@H]2CN1C(=O)c1ccccc1 |  | 25.1 µM (active)
O=C(O)/C=C\C(=O)NCc1ccccc1 | 3.41% | 
CN(C)c1ncc2nc(-c3ccccc3)c(=O)n(CCC#N)c2n1 | -14.9% | 
COc1cccc(Nc2ncc3nc(C)c(=O)n(C)c3n2)c1 | -11.4% | 
CC(C)n1c(N2CCN(C(=O)Nc3ccccc3)CC2)nc2ccccc21 |  | 6.31 µM (active)
CCCc1nnc(SCC(=O)O)n1/N=C/c1ccc2c(c1)OCO2 | -24.4% | 
CCCCCCCCCn1cc(C(C)=O)c(=O)[nH]c1=O | 3.97% | 
O=C(c1cnc(-c2ccccc2)s1)c1ccc(Cl)cc1Cl |  | 20 µM (active)
CO[C@@H](NC(N)=O)C(=O)O | 25.8% [at 11.4 µM] | 
C/C(=N/O)[C@@H]1C[C@H](CC(=O)O)C1(C)C | -6.68% [at 11.4 µM] | 
CCCC(=O)N1CCN(c2ccc(NC(=O)c3ccc(OCC)c([N+](=O)[O-])c3)cc2)CC1 | -21.6% | 
